Here are results for five compounds from PubChem BioAssay.

A short description of assay [1]: binders of probe aFSTL3 on microarray, primary screen, stem cell growth factor project, biochemical, small-molecule microarray, fluorescence 635/667 (AID 1064).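 Further: measures binding of the biotinylated anti-FSTL3 antibody to printed compounds.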 The note with it: higher = more signal.
Assay [2] in a line: binders from COS7 lysate, DM2A8 probe, primary screen, torsin A project, cell lysate, small-molecule microarray, fluorescence 635/667 (AID 1065). The conditions noted are these: higher = more signal, COS7 lysate expressing mutant human TOR1A.
A short description of assay [3]: binders of probe aFGF2 on microarray, primary screen, stem cell growth factor project, biochemical, small-molecule microarray, fluorescence 635/667 (AID 1067).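 Further: measures binding of biotinylated aFGF2 protein to printed compounds on slides; z-score merges feature fluorescence and signal-to-noise across triplicate slides.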 The note with it: higher = more signal.
Assay [4] in a line: binders of probe aFGF10 on microarray, primary screen, stem cell growth factor project, biochemical, small-molecule microarray, fluorescence 635/667 (AID 1071).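 Further: score merges 667 nm spot intensity and signal to noise from triplicate slides.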 The note with it: higher = more signal.
Assay [5] deals with Neurogenic locus notch homolog protein 2 (Homo sapiens) (UniProt Q04721). As to the kind of experiment: Notch2 binders on small-molecule microarrays, primary screen, biochemical, small-molecule microarray, 635 nm fluorescence, stem cell growth factors (AID 1073). The conditions noted are these: Notch2 binding, higher = more signal.
The target of assay [6] is Pro-neuregulin-1, membrane-bound isoform (Homo sapiens) (UniProt Q02297). As to the kind of experiment: NRG1 binders on small-molecule microarrays, primary screen, psychiatric disease protein project, biochemical, small-molecule microarray, fluorescence 635/667 (AID 1075).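 Further: score combines 667 nm spot fluorescence with signal to noise.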 The conditions noted are these: NRG1 binding, 635 nm fluorescence, higher = more signal.
Assay [7] relates to Neuregulin-1 EGF-like domain. Briefly: binders of neuregulin-1 EGF-like domain, primary screen, biochemical, small-molecule microarray, 635 nm fluorescence (AID 1081).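 Further: binding of the protein to compounds printed on small-molecule microarray slides.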 The note with it: small-molecule microarray binding, higher = more signal.
A short description of assay [8]: FRG1 promoter luciferase signal modulators, primary screen, FRG1 inhibition for FSHD, cell-based, C2C12 myotubes, firefly/Renilla luciferase, luminescence (AID 1084). The note with it: higher = more signal, called active from +8 up or from −8 down.
Assay [9] is described as follows: binders of probe aFST on microarray, primary screen, stem cell growth factor project, biochemical, small-molecule microarray, fluorescence 635/667 (AID 1086).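 Further: score merges 667 nm fluorescence with signal-to-noise of each printed compound spot.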 The note with it: higher = more signal.
The nature of assay [10]: binders of probe aHhip on microarray, primary screen, stem cell growth factor project, biochemical, small-molecule microarray, fluorescence 635/667 (AID 1087).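 Further: score merges spot fluorescence at 667nm with spot signal to noise ratio.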 The conditions noted are these: higher = more signal.
Assay [11] deals with PRMT1 (protein arginine N-methyltransferase 1). As to the kind of experiment: PRMT1 binders on small-molecule microarrays, primary screen, biochemical, small-molecule microarray, 635 nm fluorescence (AID 1088).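 Further: binding of Prmt1 protein to compounds spotted on small-molecule microarray slides.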 The conditions noted are these: small-molecule microarray binding, higher = more signal.
Assay [12] is described as follows: yeast growth modulation, basal conditions, primary screen, YJM789 clinical isolate, OD600, 24 h (AID 1089).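 Further: growth of clinical yeast isolate S. cerevisiae YJM 789 seeded 1000 cells per well; test concentration not given here.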 The conditions noted are these: S. cerevisiae YJM789 growth, higher = more signal, called active from +8 up or from −8 down.
A short description of assay [13]: fission yeast growth modulation, primary screen, strain 972, OD600, 24 h, no modulator (AID 1090).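 Further: basal condition with compound alone and no growth modifier present; test concentration not given here.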 The conditions noted are these: S. pombe 972 growth, higher = more signal, called active from +8 up or from −8 down.
Assay [14] in a line: S. cerevisiae growth modulation with rapamycin, primary screen, strain BY4716, OD600, 96 h (AID 1091). Further: test concentration not given here. The conditions noted are these: higher = more signal, called active from +8 up or from −8 down.
Assay [15] has as its target Torsin-1A-interacting protein 2 (Homo sapiens) (UniProt Q8NFQ8). As to the kind of experiment: LULL1 binders on small-molecule microarray, primary screen, cell lysate, human LULL1 lysate, 635/667 nm fluorescence (AID 1092).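 Further: probe is lysate of COS7 cells overexpressing human LULL1; score merges per-feature 667 nm fluorescence with signal-to-noise.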 The conditions noted are these: hLULL1 lysate binding, 635 nm fluorescence, higher = more signal.
Assay [16] in a line: E. coli growth modulation, two-sided OD650, primary screen, E. coli filamentation project, strain DRC41, 24 h (AID 1093).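 Further: MC1000 strain lacking acrAB efflux and sulA so SOS filamentation is blocked; test concentration not given here.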 The note with it: OD650, 24 h, higher = more signal, called active from +8 up or from −8 down.
The nature of assay [17]: small-molecule microarray binders of probe aLefty2, primary screen, biochemical, biotinylated probe, 635/667 nm fluorescence (AID 1094).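 Further: score merges spot fluorescence near 667 nm with spot signal-to-noise ratio.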 The conditions noted are these: higher = more signal.
The subject of assay [18] is Noggin (protein binding on small-molecule microarray). As to the kind of experiment: Noggin binders on small-molecule microarray, primary screen, biochemical, 635/667 nm fluorescence (AID 1095).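 Further: score merges 667 nm feature fluorescence with signal to noise over triplicate slides.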 The conditions noted are these: 635 nm fluorescence, higher = more signal.
Assay [19] addresses Neurogenic locus notch homolog protein 3 (Homo sapiens) (UniProt Q9UM47). Briefly: NOTCH3 binders on small-molecule microarray, primary screen, biochemical, 635/667 nm fluorescence (AID 1096). The conditions noted are these: NOTCH3 binding, 635 nm fluorescence, higher = more signal.
Assay [20] in a line: small-molecule microarray binders of probe aEGFR, primary screen, biochemical, biotinylated probe, 635/667 nm fluorescence (AID 1097).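 Further: probe is a biotinylated anti-EGFR antibody binding compounds printed on slides; score combines fluorescence near 667 nm and signal to noise of each spot.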 The note with it: higher = more signal.

Activity calls are given as the source filed them.

Sequence of Neurogenic locus notch homolog protein 2 (Homo sapiens) (Q04721 whole entry, looked up, canonical isoform): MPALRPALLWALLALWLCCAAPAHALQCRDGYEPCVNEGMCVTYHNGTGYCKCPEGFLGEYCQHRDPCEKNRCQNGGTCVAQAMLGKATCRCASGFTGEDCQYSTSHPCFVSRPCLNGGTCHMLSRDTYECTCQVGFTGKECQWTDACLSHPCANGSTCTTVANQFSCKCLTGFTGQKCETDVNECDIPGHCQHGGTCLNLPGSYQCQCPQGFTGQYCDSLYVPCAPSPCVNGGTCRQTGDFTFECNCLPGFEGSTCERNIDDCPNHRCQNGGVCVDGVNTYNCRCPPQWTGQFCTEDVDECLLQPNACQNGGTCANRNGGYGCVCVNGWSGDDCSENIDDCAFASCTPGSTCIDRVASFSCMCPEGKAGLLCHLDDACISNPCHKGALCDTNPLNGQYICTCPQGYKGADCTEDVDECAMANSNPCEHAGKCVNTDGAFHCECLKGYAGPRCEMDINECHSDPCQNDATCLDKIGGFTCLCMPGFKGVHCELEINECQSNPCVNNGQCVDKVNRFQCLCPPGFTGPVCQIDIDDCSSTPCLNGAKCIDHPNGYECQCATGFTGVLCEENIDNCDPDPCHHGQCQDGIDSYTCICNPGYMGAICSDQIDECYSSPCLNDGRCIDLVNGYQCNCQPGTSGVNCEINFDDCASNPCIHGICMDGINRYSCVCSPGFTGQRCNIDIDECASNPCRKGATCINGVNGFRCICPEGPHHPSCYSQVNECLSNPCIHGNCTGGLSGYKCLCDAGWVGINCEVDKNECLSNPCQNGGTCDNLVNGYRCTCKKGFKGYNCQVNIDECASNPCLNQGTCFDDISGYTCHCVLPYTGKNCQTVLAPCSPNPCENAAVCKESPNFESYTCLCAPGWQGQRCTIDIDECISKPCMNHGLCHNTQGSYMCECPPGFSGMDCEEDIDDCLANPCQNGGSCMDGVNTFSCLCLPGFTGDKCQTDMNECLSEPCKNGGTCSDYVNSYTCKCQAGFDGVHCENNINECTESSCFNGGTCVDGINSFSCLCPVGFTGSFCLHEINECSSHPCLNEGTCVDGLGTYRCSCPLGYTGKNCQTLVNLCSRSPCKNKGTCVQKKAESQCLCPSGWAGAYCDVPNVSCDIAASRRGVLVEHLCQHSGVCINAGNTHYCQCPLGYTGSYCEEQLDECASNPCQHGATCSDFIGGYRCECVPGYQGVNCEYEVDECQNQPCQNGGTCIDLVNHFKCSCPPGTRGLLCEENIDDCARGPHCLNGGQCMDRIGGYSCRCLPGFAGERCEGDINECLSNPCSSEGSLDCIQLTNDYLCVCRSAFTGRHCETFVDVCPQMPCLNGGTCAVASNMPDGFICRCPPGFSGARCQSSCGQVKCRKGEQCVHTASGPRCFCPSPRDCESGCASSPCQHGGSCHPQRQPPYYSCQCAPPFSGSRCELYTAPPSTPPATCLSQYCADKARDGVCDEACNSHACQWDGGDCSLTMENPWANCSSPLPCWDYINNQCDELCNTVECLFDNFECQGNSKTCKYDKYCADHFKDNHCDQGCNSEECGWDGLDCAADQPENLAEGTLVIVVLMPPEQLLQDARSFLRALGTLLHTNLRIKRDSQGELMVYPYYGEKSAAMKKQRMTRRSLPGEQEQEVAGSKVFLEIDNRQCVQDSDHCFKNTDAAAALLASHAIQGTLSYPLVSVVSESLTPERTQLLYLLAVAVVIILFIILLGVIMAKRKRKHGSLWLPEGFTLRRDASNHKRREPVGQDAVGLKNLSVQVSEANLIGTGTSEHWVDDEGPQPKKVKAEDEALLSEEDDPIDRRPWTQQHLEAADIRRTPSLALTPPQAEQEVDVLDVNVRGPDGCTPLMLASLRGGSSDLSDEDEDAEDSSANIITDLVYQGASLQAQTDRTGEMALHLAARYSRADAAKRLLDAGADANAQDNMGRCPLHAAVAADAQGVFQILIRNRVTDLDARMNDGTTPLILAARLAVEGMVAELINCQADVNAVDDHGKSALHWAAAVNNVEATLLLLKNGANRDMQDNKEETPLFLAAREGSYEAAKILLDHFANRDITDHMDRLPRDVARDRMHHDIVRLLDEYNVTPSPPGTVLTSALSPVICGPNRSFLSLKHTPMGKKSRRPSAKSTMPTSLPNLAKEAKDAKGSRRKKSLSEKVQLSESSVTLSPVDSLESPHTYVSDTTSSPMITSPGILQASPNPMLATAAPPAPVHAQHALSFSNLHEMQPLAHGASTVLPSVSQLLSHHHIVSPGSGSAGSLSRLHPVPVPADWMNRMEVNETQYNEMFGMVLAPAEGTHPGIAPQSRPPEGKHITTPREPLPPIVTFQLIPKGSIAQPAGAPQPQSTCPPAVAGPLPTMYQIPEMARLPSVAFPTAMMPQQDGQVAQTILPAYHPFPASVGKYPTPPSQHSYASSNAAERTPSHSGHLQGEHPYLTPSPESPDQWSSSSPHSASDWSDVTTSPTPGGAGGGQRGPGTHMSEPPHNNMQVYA
Sequence of Pro-neuregulin-1, membrane-bound isoform (Homo sapiens) (Q02297 whole entry, looked up, the tested form may be a part, canonical isoform): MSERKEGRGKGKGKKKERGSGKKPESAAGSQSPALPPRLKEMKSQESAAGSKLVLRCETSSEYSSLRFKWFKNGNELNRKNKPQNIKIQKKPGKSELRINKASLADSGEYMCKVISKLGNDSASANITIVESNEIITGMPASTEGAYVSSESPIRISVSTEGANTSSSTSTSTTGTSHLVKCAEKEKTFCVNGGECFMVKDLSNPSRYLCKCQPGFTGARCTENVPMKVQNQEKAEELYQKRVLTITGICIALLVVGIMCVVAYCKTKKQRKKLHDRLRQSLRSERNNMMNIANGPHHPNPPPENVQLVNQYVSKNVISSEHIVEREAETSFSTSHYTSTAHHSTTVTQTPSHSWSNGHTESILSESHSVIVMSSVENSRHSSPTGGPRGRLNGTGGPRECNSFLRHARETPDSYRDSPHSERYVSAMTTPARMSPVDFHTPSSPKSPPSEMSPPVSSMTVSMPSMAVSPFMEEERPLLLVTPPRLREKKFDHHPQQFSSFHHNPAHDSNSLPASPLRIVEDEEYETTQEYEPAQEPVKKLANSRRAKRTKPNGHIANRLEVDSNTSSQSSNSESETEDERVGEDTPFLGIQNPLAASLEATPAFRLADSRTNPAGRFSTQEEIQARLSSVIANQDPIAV
Sequence of Torsin-1A-interacting protein 2 (Homo sapiens) (Q8NFQ8 whole entry, looked up): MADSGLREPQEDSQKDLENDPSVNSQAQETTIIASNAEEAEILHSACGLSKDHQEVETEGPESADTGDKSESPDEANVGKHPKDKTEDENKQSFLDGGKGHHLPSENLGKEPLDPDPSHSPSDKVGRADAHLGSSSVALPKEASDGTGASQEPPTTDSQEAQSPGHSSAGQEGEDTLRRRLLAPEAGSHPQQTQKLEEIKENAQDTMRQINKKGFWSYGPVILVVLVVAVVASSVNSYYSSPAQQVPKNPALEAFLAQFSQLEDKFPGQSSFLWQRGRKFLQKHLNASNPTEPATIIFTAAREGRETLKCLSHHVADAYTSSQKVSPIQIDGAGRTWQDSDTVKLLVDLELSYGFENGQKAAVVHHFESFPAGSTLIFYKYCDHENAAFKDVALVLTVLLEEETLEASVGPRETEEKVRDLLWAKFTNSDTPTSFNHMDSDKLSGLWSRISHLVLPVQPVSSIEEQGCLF

Consider `C=CCOC(=O)[C@H]1[C@@H]2C(=O)O[C@@H](c3ccccc3)[C@@H](c3ccccc3)N2[C@@H](c2ccc(OCCOC(=O)[C@H]3C[C@H]4C(=O)N[C@@H](CCCC[N+](C)(C)C)C(=O)N4[C@H]3c3ccc(O)cc3)cc2)[C@]12C(=O)Nc1ccccc12`, for which the composite z-score in assay [1] is 0.104; in [2], 0.154; in [3] it was -0.1; in [4], 0.276; in [5] it was 0.193; in assay [6], 0.06. Further, the composite z-score in [7] was 1.09; in assay [9] it was 0.357; in assay [10] it was -0.608; in assay [11] it was -0.146; in assay [15] it was 1.68; in assay [17], 0.126. For the same compound, the composite z-score in [18] was 1.08; in assay [19] it was 0.321; in [20] it was -0.194. Further, the z-score was 0.131 (inactive) in assay [8]; -0.193 (inactive) in assay [12]; -2.55 (inactive) in assay [13]; -1.05 (inactive) in assay [14]; -0.405 (inactive) in assay [16].

Consider `CC(C)[Si]1(C(C)C)O[C@@H](c2ccccc2)c2cc(-c3ccc(-c4ccc(Cl)c(Cl)c4)o3)nc(CCc3ccccc3)c21`, for which the composite z-score in [1] is 0.662; in assay [2] it was -0.56; in assay [3] it was -0.16; in assay [4] it was -0.641; in [5], -0.868; in [6], -0.345. Besides, the composite z-score in [7] was -0.314; in assay [9], -0.363; in [10], 0.269; in assay [11], 0.324; in [15] it was 0.883; in assay [17], -0.126. The composite z-score was -1.37 in [18], -1.78 in [19] and -0.248 in assay [20]. Also, the z-score is 0.838 (inactive) in [8]; 0.149 (inactive) in [12]; -2.2 (inactive) in assay [13]; 3.08 (inactive) in assay [14]; -0.823 (inactive) in [16].

In the case of `O=C(NCC(O)CO)[C@@]1(Cc2ccccc2)N=C(c2ccc(OCCCO)cc2)O[C@H]1c1ccccc1` (stereo not given in full), the composite z-score in [1] is 1.32; in assay [2] it was 0.691; in [3] it was 0.16; in [4], 0.36; in assay [5], -0.0617; in assay [6], 1.39. For the same compound, the composite z-score in assay [7] is 1.26; in assay [9], 1.08; in assay [10], 0.415; in assay [11], 0.814; in assay [15], 3.57; in [17] it was 0.491. Moreover, the composite z-score in [18] is 0.431; in assay [19], -0.376; in assay [20] it was 0.298. In addition, the z-score was -1.89 (inactive) in [8]; -0.738 (inactive) in assay [12]; -0.456 (inactive) in assay [13]; -1.26 (inactive) in [14]; 1.62 (inactive) in assay [16].

With `COc1ccccc1CN1C(=O)c2ccccc2[C@](Cc2ccccc2I)(C(=O)NC2CC2)[C@@H]1c1ccc(CO)cc1`, the composite z-score in assay [1] was -0.532; in assay [2], 0.46; in [3], 0.0673; in assay [4] it was 0.531; in assay [5], 1.32; in [6] it was 0.949. Also, the composite z-score was 1.42 in assay [7]; 0.653 in [9]; 0.136 in assay [10]; 1.54 in assay [11]; 3.3 in assay [15]; -0.117 in assay [17]. Moreover, the values for the composite z-score in assay [18], in assay [19] and in assay [20] were 1.1, 1.06 and -0.0897, respectively. The z-score in [8] is -2.86 (inactive); in [12], -0.357 (inactive); in assay [13], 0.642 (inactive); in [14], 2.01 (inactive); in assay [16] it was 0.199 (inactive).

Take `O=C(NCC(F)(F)F)[C@@H]1c2ccccc2C(=O)N(Cc2ccccc2)[C@H]1c1ccc(CO)cc1`: the composite z-score was 1.16 in assay [1]; 0.299 in assay [2]; -0.0637 in assay [3]; -0.358 in assay [4]; -0.514 in assay [5]; 0.0291 in assay [6]. Besides, the composite z-score in assay [7] is 0.432; in assay [9] it was -0.419; in [10] it was -0.0078; in [11], 1.04; in [15], 2.35; in assay [17] it was -0.0192. Besides, the results for the composite z-score in assay [18], in assay [19] and in assay [20] were -1.34, -0.612 and -0.194, respectively. Also, the z-score in assay [8] is -1.3 (inactive); in assay [12] it was -0.526 (inactive); in [13], 0.0532 (inactive); in assay [14], 0.13 (inactive); in assay [16], 0.544 (inactive).
